Assay outcomes from PubChem.
SMN2 splice enh = enhancers of SMN2 splice variant expression; HEK293 SMN2-luciferase splicing reporter, luminescence, 30-36 h; 210,000 compounds, 2.8% hits; AID 1458; Potency, µM (series often up to 46.1 µM), inactives show at the top dose activity change, positive = activation, actives largely listed as activators; note: % of control where 0% means no effect; nearly all actives have a fitted effect of over 55% in size
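qHTS luciferase splicing reporter: luminescence rises when SMN2 exon 7 is included in transfected HEK293 cells. Compound exposure lasted 30-36 h at 37C, with 4.5 mM final sodium butyrate as control, followed by a ONE-Glo read.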
FLuc modulator = inhibits or activates purified firefly luciferase, miR-21 counter-screen. P08659. purified FLuc, Km substrates, luminescence inhibition. Potency, µM (titrated, usually from 57.5 µM), without a hit: at the top dose activity change, negative = inhibition, most hits filed as inhibitors. 360,000 compounds, 6.9% hits;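 note: plate controls were vehicle for no effect and reference inhibitor for full effect; nearly all actives have a fitted effect of over 55% in size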
Target sequence (P08659 whole entry, looked up): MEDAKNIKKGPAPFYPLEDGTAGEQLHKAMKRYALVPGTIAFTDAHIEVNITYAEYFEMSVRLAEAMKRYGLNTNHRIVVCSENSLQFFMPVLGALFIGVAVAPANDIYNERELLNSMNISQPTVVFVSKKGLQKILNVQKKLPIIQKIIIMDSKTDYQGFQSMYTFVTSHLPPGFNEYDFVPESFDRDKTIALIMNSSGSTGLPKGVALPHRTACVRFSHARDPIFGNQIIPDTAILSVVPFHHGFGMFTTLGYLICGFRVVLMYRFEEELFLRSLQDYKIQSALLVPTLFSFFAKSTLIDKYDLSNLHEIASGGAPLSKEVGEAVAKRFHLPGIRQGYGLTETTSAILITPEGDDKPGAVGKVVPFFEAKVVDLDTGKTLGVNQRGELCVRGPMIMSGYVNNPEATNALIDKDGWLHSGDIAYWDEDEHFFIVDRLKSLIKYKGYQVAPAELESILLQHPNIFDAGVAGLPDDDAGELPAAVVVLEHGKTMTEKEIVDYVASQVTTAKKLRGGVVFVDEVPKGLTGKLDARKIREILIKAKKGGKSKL
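Biochemical qHTS of compounds, final roughly 60 µM downward over six points, against 10 nM purified firefly luciferase using Km concentrations of substrates (10 uM D-luciferin, 10 uM ATP) in Tris acetate pH 7.5 buffer; luminescence output.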
Rab9 prom act = Rab9 promoter activation. 320,000 compounds, 2.8% hits. Huh7 Rab9 promoter-luciferase reporter, luminescence, 24 h. Potency, µM (titrated, usually from 9.22 µM), for inactives: top-dose activation, negative = inhibition, hits mostly activators; note: % of control where 0% means no effect; nearly all actives have a fitted effect of over 60% in size
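Quantitative HTS format; Huh7 Rab9-luciferase reporter cells (1500/well) receive compound 2 h post-plating, incubate 24 h at 37 °C, then get luciferase reagent for 10 min before luminescence reading.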
NPC1 prom act = NPC1 promoter activation. Huh7 NPC1 promoter luciferase reporter, 24 h. Potency, µM (titrated, usually from 9.22 µM), for inactives: at the highest dose activation, hits mostly activators. 320,000 compounds, 2.4% hits. AID 485313; note: % of control where 0% means no effect; nearly all actives have a fitted effect of over 60% in size
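Readout is luciferase luminescence, reflecting NPC1 promoter activation in stably transfected Huh7 cells after 24 h compound exposure at 37 °C in reduced-serum medium with 10% FBS.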
ELG1 repair inh = inhibitors of ELG1-dependent DNA repair in HEK293T cells | HEK293T ELG1-luciferase reporter, luminescence, 16 h; DNA damage induced by 5-fluorouridine | Potency, µM (highest dose often 46.1 µM), for inactives: at the highest dose activity change, negative = inhibition, hits mostly inhibitors | 330,000 compounds, 2.3% hits | AID 504467; note: % is set by controls: 0 for no effect and ±100 for the full control effect; nearly all actives have a fitted effect of over 55% in size
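Cells (2,000 per well) received 5-fluorouridine plus test compound or DMSO and were incubated 16 hr at 37 °C, 5% CO2. Luciferase activity was read by luminescence 30 min after ONE-Glo addition; signal suppression marked inhibition of damage-induced ELG1 function.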
ELG1 genotoxic = inducers of genotoxicity in HEK293T ELG1-luciferase cells. 330,000 compounds, 1.3% hits. Potency, µM (series often up to 46 µM), for the others: at the highest dose activity change, positive = activation, actives largely listed as activators. AID 504466. HEK293T ELG1-luciferase reporter, luminescence, 16 h; note: % of control where 0% means no effect; nearly all actives have a fitted effect of over 60% in size
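After overnight (16 hr) compound treatment at 37 °C, ELG1-luciferase HEK293T cells were lysed with ONE-Glo; luminescence quantified 30 min later at room temperature.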
* hit, by the source's call; ? = inconclusive; / = no result given; [ ] = remark or other dose. Compounds with a hit are over-represented: about 9.2% of the library has one in this group of screens. Calls come from the whole dose curve; as a rule, active = well fitted curve in the direction sought with a large enough effect; inconclusive = small, poorly fitted or top-dose-only effect, or another doubt; inactive = no such curve, though single readings can be large; an effect the other way counts as inactive or inconclusive. Potency is the fitted concentration of half-maximal effect.

SMILES	SMN2 splice enh	FLuc modulator	Rab9 prom act	NPC1 prom act	ELG1 repair inh	ELG1 genotoxic
CC(C)N(C(=O)Cn1cc(SCC(=O)Nc2ccccc2F)c2ccccc21)C(C)C	/	0%	/	/	/	/
Cc1oc2c(c1C(=O)Nc1cccc(C(=O)O)c1)CCCC2	14%	19µM*	?	?	?	?
Cc1ccc(C2CC(C(F)(F)F)n3nc(C(=O)NCc4c(C)nn(C)c4C)c(Cl)c3N2)cc1 (stereo unspecified)	-48%	2%	-14%	-7%	12µM*	-4%
Cc1cc(O)cc2c1C(=O)/C(=C/c1ccco1)O2	/	12µM*	-2%[1.84 µM]	?	?	22%
Cc1ccc(NC(=O)COC(=O)CNC(=O)c2ccco2)cc1	-8%	1%	-6%	3%	1%	0%
Cn1cccc1C(=O)NCc1ccccn1	/	1%	-2%	13%	15%	3%
Cc1cc(C)c2c(c1)C(=O)/C(=C/c1ccc(C(=O)O)cc1)CC2	/	19µM*	20%	19%	?	14%
Cc1cc(C(=O)CN2CCCC(C)C2)c(C)n1-c1ccc(F)cc1 (stereo unspecified)	18µM*	15µM*	2.5µM*	?	?	?
CC1CCN(c2ccc(-c3cccc(NS(=O)(=O)c4cccs4)c3)nn2)CC1	/	0.48µM*	/	/	/	/
COc1ccc2ccc(Oc3ncccn3)cc2c1	18%	-24%	?	9%	?	15%
COC(=O)Nc1ccc(S(=O)(=O)N2CCCC(C(=O)Nc3cccc4c3OCCO4)C2)cc1 (stereo unspecified)	25%	1%	-6%	-1%	21µM*	-6%
COC(=O)c1cc(NC(=O)c2cc3ccccc3o2)cc(C(=O)OC)c1	/	?	10%	-4%	?	-8%
O=C1C2C(C(=O)N1c1ccc3c(c1)OCO3)C1C=CC2C12CC2 (stereo unspecified)	-5%	17µM*	3%	-2%	?	0%
CC(=O)Nc1ccc(/C=N/N2CCCCC2)cc1	14µM*	27µM*	4.5µM*	3.2µM*	?	?
Fc1ccc(N/N=C/c2ccc(N3CCOCC3)cc2)c(F)c1	11µM*	12µM*	2µM*	2.5µM*	?	?
COC(=O)c1cccc(NC(=O)NC(=O)c2ccccc2Cl)c1	/	11µM*	0.35µM*	1.3µM*	?	?
CCCCNC(=S)N=Nc1c(O)n(Cc2ccccc2)c2ccccc12	/	4%	-1%	-4%	-2%	3%
CCCc1[nH]n(-c2ccc([N+](=O)[O-])cc2)c(=O)c1C=NCCCn1ccnc1	8%	-1%	-1%	1%	-6%	2%
O=C(COC(=O)CC1CCCC1)Nc1cc2c(cc1Cl)C(=O)c1ccccc1C2=O	?	13µM*	6.3µM*	3.5µM*	?	15µM*
Nc1cccc(-c2nc3ccc(C(=O)c4ccccc4)cc3[nH]2)c1	/	0.76µM*	24%	18%	?	?
CCOc1ccccc1NC(=O)CSc1c(C)cnc2c1c(=O)n(C)c(=O)n2C	/	-7%	/	/	/	/
O=C(CCC(=O)n1ncc2ccccc21)N1CCCCC1	/	?	3%	1%	?	0%
COc1ccccc1NC(=O)Nc1cccc(NC(C)=O)c1	/	?	-7%	2%	?	3%
Cc1ccc(-n2nc3cc(C)c(N)cc3n2)cc1	1.4µM*	0.27µM*	1.1µM*	4µM*	?	?
O=C(O)CCn1cnc2c(=S)nc[nH]c21	-11%[9.22 µM]	/	/	/	/	/
SMILES	SMN2 splice enh	FLuc modulator	Rab9 prom act	NPC1 prom act	ELG1 repair inh	ELG1 genotoxic
COc1ccc(OC)c(Nc2nn3c(=O)c4ccccc4nc3s2)c1	/	-4%	/	/	/	/
COc1ccc(N2CCN(S(=O)(=O)c3ccc4c(c3)CCCN4C(C)=O)CC2)cc1	/	4%	/	/	/	/
COc1ccc(-c2nc(C3CCCCC3)no2)cc1OC	23%	15µM*	2µM*	?	?	?
CCc1nnc(NC(=O)Nc2ccc(OC)cc2)s1	30%	17µM*	?	?	?	?
CCOC(=O)c1c(C)[nH]c(N=Nc2cccc(C)c2)c1C	7.9µM*	7.6µM*	2.8µM*	1.8µM*	?	2.5µM*
CCC/C=C(\CCC)C(NS(=O)(=O)c1cccc2cccnc12)c1ccc(-c2ccccc2)cc1 (stereo unspecified)	8%	/	/	/	/	/
COc1ccc(C(=O)c2c(C(F)(F)F)oc3c2C(=O)c2ccccc2C3=O)cc1OC	-64%	-5%	-25%	-35%	3.7µM*	-30%
Cc1ccc(C(=O)Nc2cccc(C(=O)N3CCOCC3)c2)cc1	?	9.5µM*	2µM*	4µM*	?	?
COc1cc2cc(CN(Cc3cccnc3)C(=O)NCc3ccccc3)c(=O)[nH]c2cc1OC	43%	-1%	0%	1%	?	1%
Cc1cnc(NC(=O)CSc2nnc(-c3ccccc3)o2)s1	10µM*	-8%	2µM*	3.5µM*	?	?
COc1cc(OC)cc(C(=O)Nc2cc(-c3nc4cc(Cl)ccc4o3)ccc2Cl)c1	15%	-14%	/	/	/	/
CCOC(=O)C1=NN(c2ccc(C)cc2)CC1C(=O)OC (stereo unspecified)	14%	-1%	9%	9%	23%	2%
c1ccc(-c2noc(-c3ccc4ccccc4c3)n2)nc1	0.5µM*	0.067µM*	-22%	-25%	?	?
COc1cccc(C(=O)NNC(=O)c2cccnc2)c1	/	4%	0%	-3%	0%	-1%
Cc1ccc(CNC(=O)c2oc3ccc(S(=O)(=O)N4CCCC(C)C4)cc3c2C)cc1 (stereo unspecified)	-30%	2%	/	/	/	/
Cc1cc2ncn(/N=C/c3ccc(-c4ccccc4)o3)c2cc1C	16%	24µM*	8%	-2%	-5%	-4%
O=C(Nc1ccc(N2CCCC2)cc1)c1cccc(-c2cc3ccccc3oc2=O)c1	-18%	11µM*	1%	6%	-6%	-2%
COc1ccc(-c2nc3ccccc3nc2-c2ccccc2)cc1	/	5%	-21%	-5%	-19%	-5%
